The text below walks through data of PubChem BioAssay (NCI).

Common to all, as to test: NCI-60 one-dose screen, 48 h (100 = growth as untreated, 0 = no growth, -100 = all killed)
One test relates to HCT-15 colon. The settings on record: 10 µM unless noted.
The subject of the next test is HT29 colon. The settings on record: 10 µM unless noted.
Another test relates to SNB-75 CNS. The settings on record: 10 µM unless noted.
The subject of another test is U251 CNS. The settings on record: 10 µM unless noted.
Another test deals with PC-3 prostate. The settings on record: 10 µM unless noted.
A further test deals with SK-MEL-5 melanoma. The settings on record: 10 µM unless noted.
A further test deals with UACC-62 melanoma. The settings on record: 10 µM unless noted.
Another test relates to LOX IMVI melanoma. The settings on record: 10 µM unless noted.
The test system of a further test is SK-MEL-28 melanoma. The settings on record: 10 µM unless noted.
A further test has as its system SK-MEL-2 melanoma. The settings on record: 10 µM unless noted.
A further test concerns SN12C renal. The settings on record: 10 µM unless noted.
The subject of the next test is UO-31 renal. The settings on record: 10 µM unless noted.
A further test has as its system ACHN renal. The settings on record: 10 µM unless noted.
Another test relates to A498 renal. The settings on record: 10 µM unless noted.
The next test has as its system MOLT-4 leukemia. The settings on record: 10 µM unless noted.
Another test deals with SNB-19 CNS. The settings on record: 10 µM unless noted.
The test system of a further test is EKVX NSCLC. The settings on record: 10 µM.
The subject of a further test is TK-10 renal. The settings on record: 10 µM unless noted.
The next test deals with CAKI-1 renal. The settings on record: 10 µM unless noted.
Another test deals with CCRF-CEM leukemia. The settings on record: 10 µM.

Compounds without any hit were thinned out: in the full panel of roughly 83,000, 20% have a hit.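 Testing used 96-well plates and a 48-hour single-concentration exposure. Example: -40 means 40% of the starting cells died.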 Values without a mark were called inactive. Calls of active or inactive are those of the source. How the source made its calls: active means growth percent below 10; inactive means the rest.

With `Br/C(=N\Nc1nn[nH]n1)c1ccccc1`, the growth is 96.6% in the test on HCT-15 colon; 110% in the test with HT29 colon; 80.8% with SNB-75 CNS; 99.6% in the test on U251 CNS; 96.1% in the test with PC-3 prostate; 102% in the test with SK-MEL-5 melanoma. Besides, the growth was 101% in the test with UACC-62 melanoma; 86.3% in the test with LOX IMVI melanoma; 109% with SK-MEL-28 melanoma; 90.9% with SK-MEL-2 melanoma; 98.7% in the test with SN12C renal; 78.6% with UO-31 renal. Further, the figures for the growth in the test with ACHN renal, in the test with A498 renal and in the test on MOLT-4 leukemia were 92.7%, 114% and 105%, respectively.

Consider `CCCCCCCCCCCCCCCCC(=O)O.CCCCCCCCCCCCCCCCCC(=O)O.CCCCCCCCCCCCCCCCCC(=O)O.CCCCCCCCCCCCCCCCCC(=O)O.CCCCCCCCCCCCCCCCCC(=O)O.CO[CH-]OC12COC1CC(O)C1(C)C(O)C(OC(C)O)C3=C(C)C(OC(=O)C(O)C([NH-])c4ccccc4)CC(O)(C(OC(=O)c4ccccc4)C21)C3(C)C.[Cu+].[Zn].[Zn].[Zn].[Zn].[Zn]` (stereo unspecified), for which the growth in the test on HCT-15 colon is 20.5%; in the test with HT29 colon, 12%; with SNB-19 CNS, 29.6%; in the test with U251 CNS it was 33.6%; in the test with PC-3 prostate, 30.5%; with SK-MEL-5 melanoma it was 38.4%. The growth in the test on UACC-62 melanoma was 42.8%; in the test on LOX IMVI melanoma, 39.4%; in the test on SK-MEL-28 melanoma, 80.4%; in the test with SK-MEL-2 melanoma, 69.3%; in the test with EKVX NSCLC, 29.5%; in the test with SN12C renal, 29.9%. For the same compound, the growth was 27.2% in the test on UO-31 renal; 48% in the test on TK-10 renal; 36.2% with ACHN renal; 27% in the test with CAKI-1 renal; 45.6% with A498 renal; 23.7% in the test on CCRF-CEM leukemia. The growth in the test on MOLT-4 leukemia was 29%.

Take `CC(=O)N1CCN(CCNC(=O)n2cc(-c3ccncc3)c(-c3cc(O)cc(Cl)c3)n2)CC1`: the growth in the test with HCT-15 colon was 51.1%; with HT29 colon, 21.7%; with SNB-19 CNS, 106%; with U251 CNS it was 80.1%; in the test on PC-3 prostate, 114%; in the test with SK-MEL-5 melanoma it was 63.6%. Moreover, the growth was 27.8% in the test with UACC-62 melanoma; 68.3% in the test with LOX IMVI melanoma; 31.4% in the test on SK-MEL-28 melanoma; 112% in the test on EKVX NSCLC; 94.4% with SN12C renal; 72.9% with UO-31 renal. Moreover, the growth in the test on TK-10 renal was 62.5%; in the test with ACHN renal, 76.9%; in the test with A498 renal, 93.1%; in the test on CCRF-CEM leukemia, 71.6%; in the test on MOLT-4 leukemia it was 67.3%.

`COc1ccc(C(=O)N2N=C(c3ccc(Br)cc3)CC2c2cn(-c3ccccc3)nc2-c2ccccc2)cc1` (stereo unspecified): the growth is 58.9% in the test with HCT-15 colon; 70.4% in the test with SNB-75 CNS; 65.3% in the test with SNB-19 CNS; 6.67% (active) in the test on U251 CNS; 36.1% in the test on PC-3 prostate; 92.3% in the test on SK-MEL-5 melanoma. Also, the growth in the test with UACC-62 melanoma was 74.7%; with LOX IMVI melanoma it was 44.5%; in the test on SK-MEL-28 melanoma, 61.2%; in the test on EKVX NSCLC it was 78.5%; in the test on SN12C renal it was 58.9%; in the test on UO-31 renal, 84.5%. The growth in the test with ACHN renal is 87.8%; in the test with CAKI-1 renal it was 75%; with A498 renal, 89.1%; in the test on CCRF-CEM leukemia, 67.9%; in the test with MOLT-4 leukemia, 46.1%.

On to `O=C(Nc1ccc(-n2cc(-c3ccncc3)c(-c3ccc(Cl)c(O)c3)n2)cc1)c1ccc(Cl)c(Cl)c1`, for which the growth in the test on HCT-15 colon is 12.2%; in the test on HT29 colon it was -34.7% (active); with SNB-19 CNS, 77.1%; with U251 CNS it was 34.1%; in the test on PC-3 prostate, 17.2%; in the test with SK-MEL-5 melanoma, -99.3% (active). For the same compound, the growth is 11.3% with UACC-62 melanoma; 29.1% in the test on LOX IMVI melanoma; -7.55% (active) with SK-MEL-28 melanoma; 61.8% in the test with EKVX NSCLC; 65.7% in the test on SN12C renal; 14.8% in the test with UO-31 renal. For the same compound, the growth was 33% in the test on TK-10 renal; 38.4% in the test with ACHN renal; 0.324% (active) in the test with CAKI-1 renal; 83.8% with A498 renal; 40.2% with CCRF-CEM leukemia; 22.3% with MOLT-4 leukemia.

Regarding `Cc1c([C@H](C(Cl)Cl)[C@H](O)[C@H]2C[C@H](C)C(=O)O2)ccc2c1C(=O)[C@H]1[C@H]2C[C@@H](Br)[C@@]23O[C@@H](CO[C@H]2O)CC13C` (stereo partly specified), the growth in the test on HCT-15 colon is 7.63% (active); with HT29 colon it was 13.1%; in the test with SNB-75 CNS it was 58.4%; in the test with U251 CNS, 14.4%; in the test with PC-3 prostate it was 30.4%; in the test on UACC-62 melanoma it was 26.6%. Moreover, the growth in the test with LOX IMVI melanoma was 33.4%; with SK-MEL-28 melanoma, 47.6%; with SK-MEL-2 melanoma it was 74%; in the test on EKVX NSCLC, 27.7%; in the test with SN12C renal, 25.1%; in the test with UO-31 renal it was 56.2%. Further, the growth was 45.9% in the test on ACHN renal; -31.4% (active) in the test on CAKI-1 renal; -22.6% (active) in the test on A498 renal; 17.2% in the test on CCRF-CEM leukemia; 16.4% in the test on MOLT-4 leukemia.

As to `Cc1cc2cn3c4ccc(O)cc4nc(N)c3c2cc1C`, the growth is 7.85% (active) in the test with HCT-15 colon; -65.6% (active) in the test on HT29 colon; 29.1% with SNB-19 CNS; -5.52% (active) in the test with U251 CNS; 25.4% with PC-3 prostate; 46.9% in the test on UACC-62 melanoma. In addition, the growth is 27.4% in the test on LOX IMVI melanoma; 37.2% in the test with EKVX NSCLC; 44.6% in the test with SN12C renal; 6.2% (active) in the test with UO-31 renal; 5.03% (active) with TK-10 renal; 7.58% (active) in the test with ACHN renal. Besides, the growth in the test on CAKI-1 renal was -4.28% (active); in the test with A498 renal it was 21.1%; in the test on CCRF-CEM leukemia, 11.5%; in the test with MOLT-4 leukemia, 5.17% (active).

In the case of `C=CCN(C)C`, the growth in the test with HCT-15 colon was 113%; in the test with HT29 colon it was 113%; in the test on SNB-19 CNS, 102%; with U251 CNS, 102%; in the test on PC-3 prostate, 105%; in the test with SK-MEL-5 melanoma, 108%. The growth with UACC-62 melanoma is 101%; in the test on LOX IMVI melanoma, 99.8%; in the test with SK-MEL-28 melanoma, 110%; with SK-MEL-2 melanoma, 113%; in the test with EKVX NSCLC it was 92%; in the test on SN12C renal, 94.7%. Further, the growth in the test on UO-31 renal was 93.3%; in the test with TK-10 renal, 119%; in the test with ACHN renal, 105%; in the test with CAKI-1 renal it was 92.5%; in the test with A498 renal, 91.1%.

Consider `Cc1ccc(C(=O)C(Br)C(Br)c2ccccc2)cc1` (stereo unspecified), for which the growth is 80.3% with HCT-15 colon; 101% in the test with HT29 colon; 82.9% with SNB-75 CNS; 82.7% with U251 CNS; 108% with PC-3 prostate; 94.3% in the test with SK-MEL-5 melanoma. Moreover, the growth in the test on UACC-62 melanoma is 94.7%; in the test with LOX IMVI melanoma, 66.6%; in the test with SK-MEL-2 melanoma, 113%; with SN12C renal, 86.4%; in the test with UO-31 renal it was 66.9%; in the test with ACHN renal, 44.3%. For the same compound, the growth in the test with CAKI-1 renal is 55.1%; in the test with A498 renal it was 75.6%; with MOLT-4 leukemia, 46%.
